Screens from PubChem.
MITF inh – blocks human microphthalmia-associated transcription factor | inhibition, % at 2.6 µM | 0.91% of 650,000 active | AlphaScreen MITF homodimerization, bead proximity signal; in the data active means inhibition above about 50%
GPR151 activ – human GPR151 activation. Q8TDV0. PathHunter beta-arrestin GPR151 cells, luminescence. activation, % at 11.2 µM. 1% of 650,000 active. AID 1508602; in the data active means activation above about 4.9%
TEAD-YAP inh – TEAD-YAP interaction inhibition; HEK-TIYL cells, TEAD-Gal4/YAP UAS-luciferase luminescence; inhibition, % at 9.12 µM; 1.4% of 640,000 active; in the data active means inhibition above about 32%
FBW7 act – human FBW7 E3 ligase activation, primary screen; Q969H0; AlphaScreen FBW7–phospho-cyclin E peptide binding, activator screen; normalized activity (activation), % at 26.1 µM; 0.13% of 650,000 active; AID 1259310; in the data active means normalized activity above about 1.9%;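 further: purified mutant Fbw7 with reduced substrate affinity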
Target sequence (Q969H0 whole entry, looked up): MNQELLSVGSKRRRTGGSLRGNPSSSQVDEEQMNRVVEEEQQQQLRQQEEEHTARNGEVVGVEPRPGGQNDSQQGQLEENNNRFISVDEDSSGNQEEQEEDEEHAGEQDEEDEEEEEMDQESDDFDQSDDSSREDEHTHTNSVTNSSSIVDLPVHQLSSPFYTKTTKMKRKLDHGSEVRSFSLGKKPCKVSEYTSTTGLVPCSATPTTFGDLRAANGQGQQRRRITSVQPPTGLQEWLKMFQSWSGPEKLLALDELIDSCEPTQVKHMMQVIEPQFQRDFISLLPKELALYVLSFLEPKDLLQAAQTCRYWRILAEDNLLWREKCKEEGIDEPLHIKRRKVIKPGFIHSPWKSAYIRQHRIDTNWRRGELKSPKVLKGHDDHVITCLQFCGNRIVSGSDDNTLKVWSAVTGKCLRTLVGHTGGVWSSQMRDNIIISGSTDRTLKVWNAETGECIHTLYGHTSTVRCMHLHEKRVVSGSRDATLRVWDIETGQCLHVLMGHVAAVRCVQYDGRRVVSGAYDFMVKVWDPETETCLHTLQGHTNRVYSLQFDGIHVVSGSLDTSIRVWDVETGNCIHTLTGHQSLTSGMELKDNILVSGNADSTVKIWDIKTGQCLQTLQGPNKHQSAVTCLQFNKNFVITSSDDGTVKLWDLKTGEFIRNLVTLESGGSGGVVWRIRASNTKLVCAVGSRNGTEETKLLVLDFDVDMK
Numbers stand for hits; n = inactive; x = no result given. Only some compounds are listed: those with a hit (about 3.4% of all), similar ones and a draw of the others.

SMILES	MITF inh	GPR151 activ	TEAD-YAP inh	FBW7 act
OCCNc1nc(N2CCOCC2)nc2c1ncn2-c1ccsc1	n	n	69	n
O=C(NCc1cccc(C(F)(F)F)c1)c1csc(NC2CCN(Cc3ccccc3)CC2)n1	n	n	n	n
CCC1CCCCN1C(=O)c1cc2nc(-c3ccc(F)cc3)cc(C(F)(F)F)n2n1 (configuration not stated)	n	n	n	n
O=C(/C=C/c1ccco1)Nc1ccccn1	n	n	51	n
Cc1cccc(NS(=O)(=O)c2ccc(C)c(C(=O)Nc3ccccc3C(N)=O)c2)c1	n	n	n	n
CC1CCCN(c2ncnc(N)c2[N+](=O)[O-])C1 (configuration not stated)	n	n	62.3	n
CCOC(=O)c1c(/N=C/c2cccc(OC)c2O)sc2c1CCN(C)C2	n	n	n	2.6
Cc1ccc(S(=O)(=O)Nc2cc(C(=O)N3CCOCC3)ccc2N2CCCCC2)cc1	n	n	n	n
OC1CCC(Nc2nc(NC3CCN(Cc4ccccc4)CC3)c3ncn(-c4ccccc4)c3n2)CC1 (configuration not stated)	n	n	42.1	n
O=S(=O)(CCOc1ccccc1)N1CCN(c2ccccc2F)CC1	n	n	n	n
CCOc1cc(/C=C2\C(=O)N(c3cccc(C(=O)O)c3)N=C2C)cc(Cl)c1OCc1ccccc1	n	n	n	n
O=C(N/N=C\c1ccc(O)cc1O)c1ccc(=O)[nH]n1	59.7	n	n	n
NC1=NC(=O)/C(=C\c2ccc(-c3cccc(C(=O)O)c3)o2)S1	58	n	44	n
Cc1cc(Nc2ccc(N3CCOCC3)cc2)nc(Nc2ncccn2)n1	n	n	n	n
CC(C)c1ccccc1NC(=O)CCCCCN1C(=O)c2ccccc2C1=O	n	n	n	n
COc1ccc(Cl)cc1NC(=O)Cn1nnc(C(=O)NCc2cccs2)c1N	n	n	45	n
Cc1cc2nnc(SCC(=O)N(C)C)n2c2ccccc12	n	n	n	n
O=S(=O)(c1ccc(S(=O)(=O)N2CCC3(CC2)OCCO3)cc1)N1CCCC1	n	n	n	n
COc1ccc2nc3oc(C(=O)N4CCOCC4)cc3cc2c1	n	n	64	n
CCc1nn(CC(=O)C(C)(C)C)c(=O)c2cc3ccsc3n12	n	n	n	17
COc1ccc(S(=O)(=O)Nc2ccc(C)cn2)cc1	n	n	n	2.5
COc1ccc(OC)c(C2/C(=C(\O)c3ccccc3)C(=O)C(=O)N2c2nc3ccccc3s2)c1 (configuration not stated)	n	n	n	n
CC(C)CCOC(=O)c1ccc(NC(=O)c2ccncc2)cc1	n	n	n	n
CCOCCOC(=O)C1=C(C)NC2=C(C(=O)CCC2)C1c1cccc(OC)c1 (configuration not stated)	n	n	n	n
Fc1cc(-c2ccnc(Nc3ccc(N4CCOCC4)cc3)n2)cc(N2CCN(C3CC3)CC2)c1	n	n	47.5	n
SMILES	MITF inh	GPR151 activ	TEAD-YAP inh	FBW7 act
COc1cc(-c2cnn3ccc(NCCO)nc23)ccc1O	n	n	n	n
COc1ccc(/C=C2\C(=O)NC(=S)N(c3ccccc3)C2=O)c(OC)c1	n	n	n	n
OCC1CCCN1c1nc(Nc2ccccc2)c2ncn(-c3ccsc3)c2n1 (configuration not stated)	n	n	36	n
CCOC(=O)C(=N/O)/C(C)=N/NC(=O)c1cc(OC)c(OC)c(OC)c1	n	n	41.0	n
O=C(COc1ccccc1-c1ccccc1)N/N=C\c1ccc[nH]1	n	n	51	n
O=C(O)C1C2CC=CC2c2cc(Br)cc3c2N1CC1CC=CC31 (configuration not stated)	n	n	n	5.5
CCOc1ccc(NC(=O)CC2S/C(=N\N=C3/C=C(C)CC(C)(C)C3)NC2=O)cc1 (configuration not stated)	n	n	n	n
O=C(CNS(=O)(=O)c1ccc(Br)cc1)Nc1cccc(F)c1	n	n	n	n
NC1=NC(=O)/C(=C/c2ccc(-c3ccccc3)o2)S1	n	n	n	n
CCOC(=O)c1c(N)sc(C(=O)Nc2ccccc2)c1C	n	n	32	n
Nc1nonc1-n1nnc(C(=O)N/N=C/c2cccc(Cl)c2)c1CN1CCCCC1	n	n	n	n
COc1ccc(CNC(=O)N2CCCC(c3nnc(-c4ccccc4F)s3)C2)cc1 (configuration not stated)	n	n	n	n
CNC(=O)/C(C#N)=C\c1cc(C)n(-c2ccc(Br)cc2)c1C	n	n	32	n
CCN1/C(=C/c2ccc3cc(C)ccc3[n+]2CCO)Sc2ccccc21	n	n	58.0	n
Cc1cccc(CNCCC2CCC(=O)N2Cc2cc(F)ccc2C)c1 (configuration not stated)	n	n	n	n
C[C@H]1O[C@@H](O[C@H]2[C@@H](O)C[C@H](O[C@H]3[C@@H](O)C[C@H](O[C@H]4CC[C@@]5(C)[C@H](CC[C@@H]6[C@@H]5C[C@@H](O)[C@]5(C)[C@@H](C7=CC(=O)OC7)CC[C@]65O)C4)O[C@@H]3C)O[C@@H]2C)C[C@H](O)[C@@H]1O	n	n	x	n
COc1cccc(NC(=O)CSc2cn(CC(=O)N3CCCCCC3)c3ccccc23)c1	n	n	n	n
Cc1ccc(/C=C/C(=O)C2C(=O)c3ccccc3C2=O)cc1	n	n	41.4	n
CCCc1ccc(C2=NNC(=NC)SC2)cc1	n	n	96.7	n
Cc1cccc(C(=O)/C(C#N)=N/Nc2c(C)n(C)n(-c3ccccc3)c2=O)c1	n	n	42	n
CCN(CCCNC(=O)c1nn(-c2cc(OC)cc(OC)c2)c(=O)c2ccccc12)Cc1ccccc1	n	n	n	n
O=C(O)c1cccc(-c2cnn3c(NCc4cccs4)ccnc23)c1	n	n	94.1	n
COc1ccc(CCNc2ncnc3c2nc(N2CCOCC2)n3C(C)C)cc1	n	n	n	n
N=C1c2ccccc2CN1CC(=O)c1ccc2c(c1)OCCO2	n	n	77	n
COc1cc(NC(=O)c2cccc(-c3ccc(N4CCOCC4)nc3)n2)cc(OC)c1OC	n	n	34	n
SMILES	MITF inh	GPR151 activ	TEAD-YAP inh	FBW7 act
CCc1ccccc1NC(=O)c1c(C(=O)Nc2ccccc2)sc2nc(C)cc(=O)n12	n	n	n	n
COc1ccc(/C=C2/SC(=Nc3ccccc3Cl)NC2=O)cc1	n	n	37.0	n
COc1cc(/C=C(\C#N)C(=O)Nc2ccc(O)cc2)cc(Cl)c1O	n	n	54.4	n
COCCNc1nc(-c2ccc(OC)cc2)ccc1C(=O)Nc1cccc(OC)c1	n	n	n	n
CCOC(=O)N1CCN(c2cc(NC(C)C)c3c4c(onc24)-c2ccccc2C3=O)CC1	70.7	n	n	n
COc1ccc2cc(C(=O)N/N=C/c3ccc(C)cc3O)ccc2c1	n	n	n	n
CC1CCc2sc(NC(=O)c3cc(Cl)ccc3[N+](=O)[O-])c(C#N)c2C1 (configuration not stated)	n	n	51.0	n
CC(Oc1ccccc1)C(=O)Nc1cc(NC(=O)C(C)Oc2ccccc2)cc(C(=O)O)c1 (configuration not stated)	n	n	n	n
CC(=O)C1(c2ccccc2)CCC(=O)CC1	n	n	n	n
CCCn1c(O)c(C=Nc2ccccc2C(=O)Nc2ccc(C)cc2)c(=O)[nH]c1=S	n	n	n	n
